Results as given in the supplement of paper PMC12669032.
Values without a mark were called inactive.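 The calls were made as follows: active = AUC reduced over 20% with Padj below 0.05 in at least 2 of 3 replicates; inactive = otherwise.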

Legend:
Assay in all cases: growth AUC relative to DMSO control (median of replicates) (fraction); higher = more growth (less inhibition), active = hit call of the paper
Settings in all cases: 20 µM; 24 h
Akkermansia muciniphila = test system: Akkermansia muciniphila
Method in brief: (§1)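 For each compound at 20 µM (1% DMSO), gut bacterial monocultures seeded at OD600 0.05 grew anaerobically in mGAM at 37 °C in round-bottom 96-well plates. Hourly OD600 readings over 24 h gave growth curves whose minimum OD was set to 0. Area under these curves was normalised to the plate median of solvent-only wells, or to row and column medians on the industrial chemical plate. Values are medians of three biological replicates grown on separate days.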

Bacteroides caccae = test system: Bacteroides caccae
Method in brief: as §1

Bacteroides clarus = test system: Bacteroides clarus
Method in brief: as §1

Bacteroides dorei = test system: Bacteroides dorei
Method in brief: as §1

Bacteroides stercoris = test system: Bacteroides stercoris
Method in brief: as §1

[1] = test system: Bacteroides thetaiotaomicron
Method in brief: as §1

Bacteroides uniformis = test system: Bacteroides uniformis
Method in brief: as §1

[2] = test system: Bifidobacterium longum subsp. longum
Method in brief: as §1

Clostridium difficile = test system: Clostridium difficile
Method in brief: as §1

Collinsella aerofaciens = test system: Collinsella aerofaciens
Method in brief: as §1

Coprococcus comes = test system: Coprococcus comes
Method in brief: as §1

Escherichia coli ED1a = test system: Escherichia coli ED1a
Method in brief: as §1

Escherichia coli IAI1 = test system: Escherichia coli IAI1
Method in brief: as §1

Eubacterium rectale = test system: Eubacterium rectale
Method in brief: as §1

[3] = test system: Fusobacterium nucleatum subsp. animalis
Method in brief: as §1

Lactobacillus gasseri = test system: Lactobacillus gasseri
Method in brief: as §1

Lactobacillus paracasei = test system: Lactobacillus paracasei
Method in brief: as §1

Odoribacter splanchnicus = test system: Odoribacter splanchnicus
Method in brief: as §1

[4] = test system: Parabacteroides distasonis
Method in brief: as §1

Parabacteroides merdae = test system: Parabacteroides merdae
Method in brief: as §1

SMILES | growth AUC (Akkermansia muciniphila) | growth AUC (Bacteroides caccae) | growth AUC (Bacteroides clarus) | growth AUC (Bacteroides dorei) | growth AUC (Bacteroides stercoris) | growth AUC [1] | growth AUC (Bacteroides uniformis) | growth AUC [2] | growth AUC (Clostridium difficile) | growth AUC (Collinsella aerofaciens) | growth AUC (Coprococcus comes) | growth AUC (Escherichia coli ED1a) | growth AUC (Escherichia coli IAI1) | growth AUC (Eubacterium rectale) | growth AUC [3] | growth AUC (Lactobacillus gasseri) | growth AUC (Lactobacillus paracasei) | growth AUC (Odoribacter splanchnicus) | growth AUC [4] | growth AUC (Parabacteroides merdae)
CCCC(Cn1cncn1)c1ccc(Cl)cc1Cl (stereo not given) | 1.01 | 0.936 | 0.987 | 0.977 | 1.2 | 0.949 | 0.941 | 1.07 | 0.911 | 0.992 | 0.919 | 0.997 | 1.03 | 0.73 (active) | 1.05 | 1.05 | 0.987 | 0.962 | 0.991 | 0.969
O=c1oc2ccccc2c(O)c1C(CC(O)c1ccc(-c2ccc(Br)cc2)cc1)c1ccccc1 (stereo not given) | 1 | 0.438 (active) | 0.279 (active) | 0.563 (active) | 0.00869 (active) | 0.733 (active) | 0.703 (active) | 0.747 (active) | 0.327 (active) | 0.941 | 0.923 | 1 | 0.97 | 0.883 | 0.936 | 0.801 | 0.838 | 0.167 (active) | 0.516 (active) | 0.25 (active)
Cc1cc(Cl)ccc1OCC(=O)O | 1.02 | 0.996 | 1.01 | 0.933 | 0.945 | 1.02 | 1 | 1.1 | 0.967 | 1.04 | 1.02 | 1.02 | 1 | 0.984 | 1.07 | 1.05 | 1.04 | 1.05 | 1.01 | 1.04
CNC(=O)Oc1cc(C)c(SC)c(C)c1 | 1.07 | 0.934 | 1 | 0.971 | 0.912 | 1.01 | 0.989 | 1.34 | 1.01 | 0.934 | 1.01 | 0.987 | 0.967 | 0.982 | 0.984 | 0.883 | 0.931 | 1.11 | 1.02 | 0.912
COC(=O)NCc1cc(/C(C)=N/OCc2cccc(C)n2)ccc1Cl | 1.06 | 0.965 | 0.947 | 0.946 | 0.972 | 0.944 | 0.808 | 0.981 | 0.956 | 1.01 | 1.03 | 1.01 | 0.972 | 0.998 | 0.933 | 0.911 | 0.969 | 1.01 | 0.919 | 0.955
COCc1c(F)c(F)c(COC(=O)C2C(C=C(C)C)C2(C)C)c(F)c1F (stereo not given) | 0.976 | 0.953 | 0.943 | 0.991 | 1.17 | 0.98 | 0.972 | 1.01 | 1.02 | 1.03 | 0.979 | 1.01 | 1.02 | 0.906 | 1.04 | 0.873 | 0.978 | 1.05 | 1.03 | 1.02
COC(=O)c1cc(Oc2ccc(Cl)cc2Cl)ccc1[N+](=O)[O-] | 1.02 | 0.953 | 0.793 (active) | 0.973 | 0.436 (active) | 0.968 | 0.814 | 1.02 | 0.905 | 0.901 | 0.993 | 0.985 | 0.982 | 1.11 | 0.975 | 0.933 | 0.928 | 0.934 | 0.449 (active) | 0.958
CCCN(CCC)c1c([N+](=O)[O-])cc(C(F)(F)F)cc1[N+](=O)[O-] | 1.02 | 1.02 | 1.04 | 1.03 | 1.05 | 0.976 | 1.01 | 1.1 | 1 | 1.01 | 1 | 1.02 | 1.01 | 1.01 | 1.03 | 1.03 | 1.09 | 1.01 | 1.09 | 1.01
Clc1cccc(Cl)c1Cl | 0.898 | 1.04 | 0.992 | 0.997 | 0.945 | 1.02 | 1.01 | 1.04 | 0.996 | 0.973 | 1.01 | 0.985 | 0.997 | 0.982 | 1 | 1.02 | 1.03 | 1 | 1 | 1.01
CC(Cl)(Cl)C(=O)O | 0.869 | 1.05 | 1.02 | 1.02 | 1.02 | 1.01 | 1.02 | 0.983 | 0.999 | 1.02 | 0.998 | 1.02 | 0.98 | 0.996 | 1.02 | 1.05 | 0.977 | 0.969 | 1.02 | 0.961
COc1ncc(F)c2nc(S(=O)(=O)Nc3c(F)cccc3F)nn12 | 0.991 | 1.02 | 0.985 | 1.01 | 1.13 | 0.974 | 1 | 1.01 | 0.994 | 1.01 | 1.03 | 1.01 | 0.989 | 1 | 1.02 | 1.01 | 1 | 0.992 | 0.983 | 1.01
COP(=S)(NC(C)C)Oc1ccc(C)cc1[N+](=O)[O-] (stereo not given) | 0.926 | 0.974 | 0.977 | 0.982 | 1.09 | 0.964 | 0.956 | 1.04 | 1.08 | 1.05 | 1.03 | 0.997 | 0.996 | 0.933 | 1.06 | 1.03 | 1.06 | 0.998 | 0.972 | 0.973
COC(=O)c1ccccc1CS(=O)(=O)NC(=O)Nc1nc(OC)cc(OC)n1 | 0.94 | 1.02 | 0.972 | 0.985 | 0.969 | 1.02 | 1.01 | 1.05 | 1.02 | 0.956 | 1.02 | 0.974 | 0.978 | 0.998 | 0.999 | 0.996 | 1 | 1.02 | 0.998 | 1
C#CCN1CC(=O)N(COC(=O)C2C(C=C(C)C)C2(C)C)C1=O (mixture of isomers) | 0.804 | 0.949 | 0.936 | 0.96 | 0.986 | 0.952 | 0.962 | 0.949 | 0.997 | 1.02 | 0.982 | 0.991 | 0.968 | 0.805 | 0.945 | 0.994 | 0.997 | 0.958 | 0.996 | 0.927
CC(C)=CC1C(C(=O)OCc2cccc(Oc3ccccc3)c2)C1(C)C (mixture of isomers) | 1.21 | 0.961 | 0.994 | 0.917 | 1.01 | 1 | 0.991 | 0.864 | 1.02 | 0.914 | 0.992 | 0.975 | 0.974 | 1.06 | 1.11 | 0.767 | 1.02 | 1.03 | 0.924 | 0.956
CC(Oc1ccc(Oc2ccc(Cl)cc2Cl)cc1)C(=O)O (racemic) | 0.812 | 0.991 | 0.875 | 0.997 | 0.851 | 0.989 | 0.98 | 0.903 | 1.02 | 0.995 | 0.943 | 0.974 | 1.02 | 0.988 | 0.961 | 1.16 | 0.999 | 1.09 | 1.06 | 0.956
